Most compounds without a hit are left out; they make up all but 7.6% or so of the library.
M1 ag: activates the M1 muscarinic receptor; CHO-M1 cells, Fluo-4 calcium fluorescence, agonist mode; active compounds read high; B-score at 10 µM; 64,000 compounds, 3% hits; AID 626;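 active = fluorescence rise, raw or as B-score row- and column-corrected plate score, outside the 99.7% band of its plate's samples, either direction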
PLAP activator: activators of human placental alkaline phosphatase | P05187 | purified PLAP enzyme, luminescent substrate read-out; active compounds read high | activation fold at 20 µM | 96,000 compounds, 1.2% hits | AID 696; in the data active = activation fold above about 2
Target sequence (P05187 whole entry, looked up): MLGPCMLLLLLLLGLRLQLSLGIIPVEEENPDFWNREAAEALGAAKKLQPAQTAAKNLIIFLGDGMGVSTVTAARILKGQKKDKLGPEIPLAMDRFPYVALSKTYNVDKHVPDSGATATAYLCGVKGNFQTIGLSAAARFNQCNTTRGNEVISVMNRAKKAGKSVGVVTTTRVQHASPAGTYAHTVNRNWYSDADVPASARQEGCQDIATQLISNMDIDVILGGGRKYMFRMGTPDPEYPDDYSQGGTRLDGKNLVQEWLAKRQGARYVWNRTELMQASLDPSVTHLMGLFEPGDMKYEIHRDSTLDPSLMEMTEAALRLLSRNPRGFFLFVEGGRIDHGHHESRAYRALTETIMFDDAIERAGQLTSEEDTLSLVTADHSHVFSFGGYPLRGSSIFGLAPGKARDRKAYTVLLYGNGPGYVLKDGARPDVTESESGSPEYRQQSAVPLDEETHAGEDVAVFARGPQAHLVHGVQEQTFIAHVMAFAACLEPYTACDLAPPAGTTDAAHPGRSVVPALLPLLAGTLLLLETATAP
M1 antag: M1 muscarinic receptor (rat) antagonism; AID 628; B-score at 10 µM; P08482; CHO-M1 cells, Fluo-4 calcium, ACh EC80 antagonist mode; active compounds read low; 64,000 compounds, 3.4% hits;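 active = calcium fluorescence response, raw or row-and-column corrected B-score, differing from the plate sample mean either way at a set confidence level, mostly lower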
Cav3 T inh: inhibitors of human Cav3.2 T-type calcium channel | O95180 | Cav3.2-expressing cells, Fluo-4 calcium fluorescence FDSS; active compounds read low | B-score at 10 µM | 100,000 compounds, 4% hits;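 active = single-dose well whose peak fluorescence ratio is a statistical outlier from its plate by either plate-standardised score or position-corrected B-score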
M1 antag conf: M1 muscarinic receptor (rat) antagonism, confirmed | shares compounds with M1 antag | CHO-M1 cells, Fluo-4 calcium, ACh EC80 antagonism; active compounds read low | calcium response (max-min fluorescence) at 10 µM | 1,700 compounds, 43% hits;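 active = calcium response below the same-plate mean of wells given acetylcholine alone at its 80%-effect dose, minus 3 SD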;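 also: raw fluorescence intensity difference in arbitrary instrument units and not normalized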
mGluR4 antag: mGluR4 (human) activity, M1 antagonist secondary assay. shares compounds with M1 antag. CHO-mGluR4 calcium flux, Fluo-4 fluorescence, glutamate EC80; active compounds read low. fluorescence response (max-min) at 10 µM. 1,700 compounds, 0.9% hits;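 active = fluorescence response below the plate's average for near-maximal glutamate wells, less 3 SD of those wells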;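 also: raw unnormalized fluorescence span taken in the window right after glutamate addition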
An asterisk follows results filed as active; · = no result shown.

SMILES	M1 ag	PLAP activator	M1 antag	Cav3 T inh	M1 antag conf	mGluR4 antag
CC1(C)Cc2ccccc2C(N)=C1C#N	2.2	1	0.74	0.48	·	·
O=c1cc(CSc2nnnn2-c2ccccc2)nc2scc(-c3ccccc3)n12	0.22	1.2	0.46	-0.15	·	·
O=C(NCCCN1CCN(Cc2ccccc2)CC1)C1CCN(c2nnc(-n3cccc3)s2)CC1	0.05	1.8	-6.9*	0.47	419*	181
Cc1ccc(C2CC(=O)c3cnc(N4CCN(c5ccccc5)CC4)nc3C2)cc1 (stereo not drawn)	-1.7	0.9	-5.8*	0.12	622	240
CCCCCCCCCCCCN1[C@@H](CC(C)=O)c2cc(C(F)(F)F)ccc2S1(=O)=O	·	·	·	0.57	·	·
COc1ccccc1C1C(C#N)=C(N)Oc2cc(C)n(CCCn3ccnc3)c(=O)c21 (stereo not drawn)	-0.61	2*	-2.6*	1.1	379*	201
CCOC(=O)Nc1ccc(S(=O)(=O)Nn2cnnc2)cc1	-0.27	1	0.23	0.44	·	·
CCCCN1CCCCC1C(=O)Nc1c(C)cc(C)cc1C (stereo not drawn)	-0.36	1.6	0.012	0.3	·	·
O=C(Cc1cc(=O)[nH]c(=O)[nH]1)NCCN1CCOCC1	-0.39	·	-0.14	-0.29	·	·
N=c1c2c(-c3ccccc3)c(-c3ccccc3)n(Cc3ccco3)c2ncn1CCN1CCOCC1	-1.1	1.7	-7.2*	-11*	360*	252
CC1CCc2ccccc2N1C(=O)c1cccs1 (stereo not drawn)	0.72	0.8	0.26	-1.2	·	·
Cc1nn(Cc2ccc(C(=O)Nc3ccccc3C(F)(F)F)o2)c(C)c1Br	·	1.4	·	-2.4	·	·
CN1CCC(N(C)CC(=O)Nc2cccc(Oc3ccccc3)c2)CC1	0.28	1.2	-2.8*	-0.006	454*	236
CC1CCCCC1NC(=O)CN1CCC(O)(c2ccc(F)cc2)CC1 (stereo not drawn)	-0.55	1.3	0.054	0.86	·	·
O=C(COc1c(F)c(F)cc(F)c1F)NC(=O)NC1CCCC1	0.039	0.9	-12*	-2	223*	233
CCOC(=O)Cc1nnc(NC(=O)c2ccccc2OCC)s1	-2.7	·	0.43	-0.51	·	·
O=C(NCc1ccccc1)c1noc2c1CCCC2	-0.61	1	-0.076	0.75	·	·
CS(=O)(=O)c1ccc(Sc2nc3ccccc3[nH]2)c([N+](=O)[O-])c1	·	1.6	·	1.3	·	·
CC1CCCN(c2nc3ccsc3c(=O)s2)C1 (stereo not drawn)	0.092	1.1	-7.2*	-1.2	273*	201
COc1cc(Br)cc(CN2CCN(C/C=C/c3ccccc3)CC2)c1O	-0.81	1.7	-16*	-1.6	48*	222
Cc1nc(SCC(=O)NCCc2ccc(Cl)cc2)nc(C)c1C	·	0.9	·	0.028	·	·
O=C(Nc1ccc(S(=O)(=O)N2CCCCCC2)cc1)C1CCCO1 (stereo not drawn)	-0.0033	1.2	-3.2*	1.4	654	218
O=C(Cc1ccccc1)N/N=C/c1cccs1	·	0.9	·	0.13	·	·
O=C(O)c1ccc(CN2C(=O)c3ccccc3S2(=O)=O)cc1	-0.16	1.2	-2.4	0.59	·	·
COc1cccc(CC(=O)NCC2COc3ccccc3O2)c1OC (stereo not drawn)	0.34	1.2	-12*	0.21	701	230
SMILES	M1 ag	PLAP activator	M1 antag	Cav3 T inh	M1 antag conf	mGluR4 antag
COCCn1c(Sc2nc(C)cs2)nc2c1c(=O)[nH]c(=O)n2C	-0.72	0.9	-4.1*	·	658	223
CN1CCN(C2=C(Cl)C(=O)N(CCc3ccccc3)C2=O)CC1	-1.3	1.1	-5.7*	0.15	376*	244
Cc1cc(C(=O)COc2cccc(-n3cnnn3)c2)c(C)n1-c1ccccc1	1.2	1.2	-0.59	-0.75	·	·
Cn1ccnc1SCC(=O)c1cc2ccccc2o1	0.35	1.4	-3.2*	0.11	648	250
CSc1nc(SCC(N)=O)c2c3c(sc2n1)CN(C)CC3	-0.85	1.4	-5.1*	4.1*	361*	253
CCCCNC(=O)c1ccccc1C(=O)NCCCC	-0.17	1	-3.9*	0.33	660	227
COCCN1C(=O)c2ccccc2C(C(=O)NCCCN2CCCC2=O)C1c1c[nH]c2ccccc12 (stereo not drawn)	-0.39	·	-0.3	0.083	·	·
